Source: PubChem BioAssay
proKLK7 act = proKLK7 (human) activation, primary screen. AID 652039. actives 0.9% (n = 370,000). purified proKLK7, EDANS-DABCYL substrate fluorescence; 100% is mature enzyme control, 0% vehicle. activation, % at 7 µM;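 active means activation above the mean of all tested compounds plus 3 SD, computed per campaign excluding outliers beyond control limits, cut at about 13% in these data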
Target sequence (P49862 whole entry, looked up): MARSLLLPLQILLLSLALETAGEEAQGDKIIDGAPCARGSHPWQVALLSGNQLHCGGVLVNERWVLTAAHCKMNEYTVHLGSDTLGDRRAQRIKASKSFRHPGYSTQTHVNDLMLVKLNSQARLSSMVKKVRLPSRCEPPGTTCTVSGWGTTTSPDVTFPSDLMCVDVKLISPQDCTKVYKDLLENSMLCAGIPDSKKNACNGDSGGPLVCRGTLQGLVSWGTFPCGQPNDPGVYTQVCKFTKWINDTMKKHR
ADAM10 inh = inhibits human ADAM10; O14672; recombinant ADAM10, EDANS/DABCYL FRET peptide cleavage, 3 h; inhibition, % at 7 µM; AID 720582; actives 0.62% (n = 370,000);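 active means inhibition above a per-campaign cutoff equal to the mean of compounds falling between control-based bounds plus 3 SD, cut at about 20% in these data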;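 further: 0% = DMSO wells while the 100% control is not disclosed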
ADAM17 inh = inhibitors of human ADAM17. inhibition, % at 6.95 µM. actives 0.83% (n = 370,000). P78536. recombinant ADAM17, EDANS/DABCYL FRET peptide cleavage;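 active means inhibition above the mean of compounds lying between control limits plus 3 SD, set per campaign, cut at about 8.5% in these data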;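 further: 0% = DMSO-only wells as the low control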
rCAG binder = molecules binding r(CAG) RNA repeats. actives 1.3% (n = 370,000). r(CAG) RNA repeat, TO-PRO-1 dye displacement fluorescence. inhibition, % at 3 µM;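 active means inhibition above the plate cutoff, the mean of all test compounds on that plate plus 3 SD, cut at about 35% in these data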;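 further: 0% = DMSO alone and 100% = 100 µM mitoxantrone as full dye displacement; higher means more dye released from RNA so lower well fluorescence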
AHR act = activates the human aryl hydrocarbon receptor. activation, % at 5 µM. actives 2.5% (n = 320,000). P35869. AHR-responsive luciferase reporter cells, luminescence; in the data active means activation above about 47%;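 further: 0% = vehicle wells and 100% = reference agonist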
GRIN3A LBD mod = NR3A (human) ligand-binding domain modulation | NR3A LBD differential scanning fluorimetry, Tm shift; 0% = protein alone, 100% = glycine-bound protein | Tm shift relative to glycine control, % at 25 µM | actives 2.5% (n = 340,000) | AID 1259313;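 active means melting temperature shift of at least 10% of the positive control shift, at one fixed dose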
proKLK7 act conf = proKLK7 activation, confirmation. AID 686949. activation, % at 7 µM. shares compounds with proKLK7 act. actives 68% (n = 3,200). purified proKLK7, EDANS-DABCYL substrate fluorescence; scaled: vehicle 0, mature enzyme 100;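 active means activation, as change over the incubation, above the mean of all tested compounds plus 3 SD, cut at about 13% in these data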
EDANS-DABCYL int = optically interferes with EDANS-DABCYL signal, flagging KLK7 hits; shares compounds with proKLK7 act; AID 686952; EDANS-DABCYL substrate fluorescence interference, no enzyme, 4 h; solvent 0%, active enzyme control 100%; activation, % at 7 µM; actives 80% (n = 3,200);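 active means activation above the all-compound mean plus 3 SD, ignoring values outside control-based bounds, cut at about 4.8% in these data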;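 further: value is the 4 h activation minus the activation read at time zero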
K7 EDANS ctr = optically interferes with EDANS-DABCYL fluorescence, kallikrein-7 activator counter-screen. AID 720493. EC50, µM. shares compounds with proKLK7 act. actives 20% (n = 250). EDANS-DABCYL peptide fluorescence interference, no enzyme;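 active means compounds that raise the fluorescence signal in this interference counterscreen, with EC50 at or below 10 µM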;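 further: intact quenched peptide substrate alone read at 355 nm excitation and 520 nm emission; signal is fluorescence gain from T0 to T4 after four hours at room temperature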
The depositor's hits bear a star. The list is not random: actives were taken first. Their share in the collection is about 7%.

Results for COc1ccc(Nc2nc(NN)nc(Nc3ccc(OC)cc3)n2)cc1 ?
proKLK7 act: -0.8; ADAM10 inh: 10.5; ADAM17 inh: 5.6; rCAG binder: 8.4; AHR act: 13.9; GRIN3A LBD mod: -3.8

What do the screens show for `COCCCNC(=O)C[C@H]1C[C@H](C(=O)N2CCOCC2)[C@@]2(C)c3[nH]c4cc(-c5ccco5)ccc4c3CCN2C1=O`?
proKLK7 act: 82.3*; ADAM10 inh: inactive; ADAM17 inh: -162.9; rCAG binder: 4.7; GRIN3A LBD mod: 0.2; proKLK7 act conf: 95.2*; EDANS-DABCYL int: 129.9*

How did CC(=O)NC(Cc1c[nH]c2ccccc12)C(=O)NCc1ccc2c(c1)OCO2 (centres undefined) do in these assays?
proKLK7 act: -0.2; ADAM10 inh: 2.6; ADAM17 inh: -0.6; rCAG binder: 1.9; AHR act: 1.5; GRIN3A LBD mod: -0.3

What do the screens show for `S=C(NCCSCc1c(Cl)cccc1Cl)Nc1ccccc1`?
proKLK7 act: 0.3; ADAM10 inh: 12.2; ADAM17 inh: 7.0; rCAG binder: 2.1; AHR act: -3.2; GRIN3A LBD mod: 9.6

What do the screens show for `CCCC1C2CN(C(C)C)CC=C2C(C#N)=C(N)C1(C#N)C#N` (centres undefined)?
proKLK7 act: 23.5*; ADAM10 inh: inactive; ADAM17 inh: -267.8; rCAG binder: -31.0; AHR act: 4.4; GRIN3A LBD mod: 1.4; proKLK7 act conf: 11.5; EDANS-DABCYL int: 13.9*

What do the screens show for `COc1ccc(-c2csc(C)n2)cc1OC`?
proKLK7 act: 0.2; ADAM10 inh: -0.8; ADAM17 inh: 0.7; rCAG binder: -3.6; AHR act: -4.8; GRIN3A LBD mod: 1.5

Results for O=C(O)c1ccc(/C=N/NC(=O)c2cc(-c3cccs3)nc3ccccc23)cc1 ?
proKLK7 act: 23.2*; ADAM10 inh: inactive; ADAM17 inh: -205.9; rCAG binder: 27.8; AHR act: 20.9; GRIN3A LBD mod: 2.9; proKLK7 act conf: 28.5*; EDANS-DABCYL int: 20.6*; K7 EDANS ctr: inactive

Results for Cc1cccc(NC(=O)c2nc[nH]c2C(=O)N(C)CCO)c1 ?
proKLK7 act: 0.0; ADAM10 inh: -4.7; ADAM17 inh: -0.1; rCAG binder: 1.5

How did C[C@H]1[C@@H](OC(=O)N2CCCC2)CC[C@@]23CCCN2C(=O)CCC[C@@H]13 do in these assays?
ADAM10 inh: 6.2; ADAM17 inh: -0.2

What do the screens show for `CCOC(=O)c1cnn2c(C(F)(F)F)cc(-c3cn(C)nc3C)nc12`?
proKLK7 act: 19.7*; ADAM10 inh: inactive; ADAM17 inh: -257.7; rCAG binder: -1.1; AHR act: 4.5; GRIN3A LBD mod: 1.5; proKLK7 act conf: 40.6*; EDANS-DABCYL int: 24.6*; K7 EDANS ctr: >69.5

What do the screens show for `Cc1cc(=O)n2cc(-c3ccccc3)nc2[nH]1`?
proKLK7 act: 16.2*; ADAM10 inh: -477.4; ADAM17 inh: -115.2; rCAG binder: 2.6; AHR act: 5.9; GRIN3A LBD mod: 0.5; proKLK7 act conf: 3.4; EDANS-DABCYL int: 3.3

Results for COC(=O)c1cc(NC(=O)CC(=O)c2cccc(N)c2)cc(C(=O)OC)c1 ?
proKLK7 act: 15.3*; ADAM10 inh: -26.8; ADAM17 inh: -6.5; rCAG binder: 21.2; proKLK7 act conf: -1.3; EDANS-DABCYL int: -0.1

Results for COc1ccc2c3c(n(C(=O)OC(C)(C)C)c2c1)C1CC=C(COC(C)=O)CN1CC3 (centres undefined) ?
proKLK7 act: 18.4*; ADAM10 inh: -244.0; ADAM17 inh: -59.3; rCAG binder: 0.3; proKLK7 act conf: 7.8; EDANS-DABCYL int: 9.5*
